Measurements published in PubChem BioAssay (NCI).
This is part of a sample that, as a whole, favours compounds with a hit. Of some 79,000 tested, about 15% had one in any assay. Active and inactive are the calls of the source. Rule as the data show it: active = growth inhibition above about 70%; inactive = the rest.

Assay: NCI Yeast Anticancer Drug Screen. Data for the mec2-1 strain (AID 157)
Details: S. cerevisiae mec2-1 strain, at 50.0 µM, hits give high values
In short: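 Growth inhibition is read against vehicle-treated controls after compound exposure of the mec2-1 yeast strain, which is defective in DNA damage repair or cell cycle control.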
In the case of O=C(O)c1c[n+]([O-])ccc1Cl, the growth inhibition is reported as -0.9% (inactive).
For C[N+](C)(C)CC(=O)N/N=C/c1oc(-c2cccc([N+](=O)[O-])c2)c(-c2cccc([N+](=O)[O-])c2)c1[N+](=O)[O-], the growth inhibition was 11.7% (inactive).
In the case of O=c1[nH]c(=O)n(C2OC(COP(=O)(O)OP(=O)(O)O)C(O)C2O)cc1F (stereo not given), the growth inhibition is reported as -2.7% (inactive).
With O=c1[nH]c(=O)n(C2OC(CO)C(O)C2O)cc1OCc1ccccc1 (stereo not given) the growth inhibition was -19.8% (inactive).
For COc1ccc(C(=O)/C=c2/c(CC(=O)c3ccc(OC)cc3)nc3nnc(N)n23)cc1, the growth inhibition was -4.05% (inactive).
With COc1cc([C@@H]2C3C(=O)c4ccccc4C3[C@@H](c3cc(OC)c(OC)c(OC)c3)C23Cc2ccccc2C3=O)cc(OC)c1OC (stereo not given in full) the growth inhibition was -0.95% (inactive).
In the case of Cn1c(=O)c2c(nc(CCNC(=O)c3ccccc3)n2C)n(C)c1=O, the growth inhibition is reported as -7.75% (inactive).
In the case of O=C(NC1CCCCC1)C1C2CC3OC(=O)C1C3C2 (stereo not given), the growth inhibition is reported as -19.2% (inactive).
In the case of COc1ccc(-c2cc(-c3ccccc3)nc(-c3cccc([N+](=O)[O-])c3)c2)cc1, the growth inhibition is reported as -4.4% (inactive).
In the case of Cc1ccc(S(=O)(=O)CC(=O)c2ccc(Br)cc2)cc1, the growth inhibition is reported as -21.2% (inactive).
For N[C@H](CCC(=O)NCP(=O)(O)O)C(=O)O, the growth inhibition was -42.6% (inactive).
For NOCc1cc(Cl)sc1Cl, the growth inhibition was -2.9% (inactive).
For CCN(CC)CCCCCOC(=O)c1ccccc1, the growth inhibition was 28.2% (inactive).
For CC(=O)OC1CC(OC(C)=O)C(OC(C)=O)CC1OC(C)=O (stereo not given), the growth inhibition was -5.15% (inactive).
For CN1CCN(c2c3c(nc4ccccc24)CCCC3)CC1, the growth inhibition was 2% (inactive).
In the case of CC(C)(C)C(=O)CC(=O)C(F)(F)C(F)(F)C(F)(F)F.CC(C)(C)C(=O)CC(=O)C(F)(F)C(F)(F)C(F)(F)F.CC(C)(C)C(=O)CC(=O)C(F)(F)C(F)(F)C(F)(F)F.[Eu], the growth inhibition is reported as 39.4% (inactive).
In the case of O=C1CC2CCC(C1)S2=O (stereo not given), the growth inhibition is reported as -10.5% (inactive).
In the case of N#CC1(N(O)C(=O)Nc2ccccc2)CCCCC1, the growth inhibition is reported as -10.3% (inactive).
In the case of Nc1ccc2[nH]cc(CCC(=O)O)c2c1, the growth inhibition is reported as -6.95% (inactive).
For CC12CCc3ccccc3C1=NNC(=O)C2 (stereo not given), the growth inhibition was -7.55% (inactive).
With Cc1cccc(NC(=S)Nc2ccc(-c3ccc(NC(=S)Nc4cccc(C)c4)cc3)cc2)c1 the growth inhibition was 22.6% (inactive).
For CCC(CC(N)=O)C(C#N)(C#N)C(N)=O (stereo not given), the growth inhibition was 5.05% (inactive).
With O=C(O)/C=C/c1ccccc1Cl the growth inhibition was 10.1% (inactive).
With OC(COc1cccc(C(F)(F)F)c1)CN1CCN(c2ccccc2)CC1 (stereo not given) the growth inhibition was 83% (active).
For COc1cc(/C=C2\C(=O)N(C(=O)c3ccc(NC(C)=O)cc3)N=C2C)ccc1O, the growth inhibition was -41.1% (inactive).
With COC(=O)c1cc(CN(C)C)c(O)c(CN(C)C)c1 the growth inhibition was -10.8% (inactive).
With CCOC(=O)c1c(N=P(c2ccccc2)(c2ccccc2)c2ccccc2)nnc(-c2ccccc2)c1-c1ccccc1 the growth inhibition was -15.4% (inactive).
In the case of Nc1cc2c(cc1/C=C1\CCNC1=O)OCO2, the growth inhibition is reported as -12.1% (inactive).
For CC(C)CCCC(C)C1CCC2(C)C3=C(CCC12C)C1(C)CCC(=O)C(C)(C)C1CC3 (stereo not given), the growth inhibition was 57.2% (inactive).
In the case of COc1ccc(C2CC(=O)N(CC(=O)O)C(=O)C2)cc1, the growth inhibition is reported as 14.8% (inactive).
In the case of CC(Cc1ccccc1)c1ccccc1 (stereo not given), the growth inhibition is reported as 16.2% (inactive).
In the case of Cc1cc(=O)n(-c2ccccc2)c(=O)n1-c1nc2ccccc2[nH]1, the growth inhibition is reported as -8.4% (inactive).
For c1ccc2cc(CNCCCCNCCCNCc3ccc4ccccc4c3)ccc2c1, the growth inhibition was 38.6% (inactive).
In the case of CCCCCCCCCCCCCCCCCCCCCC(=O)O, the growth inhibition is reported as -21.4% (inactive).
For [Cl][Pt+2][Cl].[NH-]CC1(C[NH-])CCC1, the growth inhibition was 1.5% (inactive).
In the case of COc1cc2c(c3oc(=O)cc(CCC(=O)O)c13)C1CC(=O)OC1O2 (stereo not given), the growth inhibition is reported as -16.6% (inactive).
With CN=C(Nc1cccc(C(F)(F)F)c1)SCc1ccc(N=C=S)cc1 the growth inhibition was 28.3% (inactive).
In the case of CCCCCCCCCCCO, the growth inhibition is reported as -13.2% (inactive).
In the case of O=c1cccc2c3ccccc3ccn12, the growth inhibition is reported as 7% (inactive).
With O=C(NCCCCCCCCNC(=O)c1cccc2ccccc12)c1cccc2ccccc12 the growth inhibition was 25% (inactive).

Assay: NCI Yeast Anticancer Drug Screen. Data for the sgs1 mgt1 strain (AID 161);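 also: 0% = growth of cultures given vehicle only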
Details: S. cerevisiae sgs1 mgt1 strain, at 50.0 µM, hits give high values
In short: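 Yeast cells carrying a defined DNA-repair defect were exposed to test compounds. Growth inhibition was measured relative to vehicle-treated controls.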
In the case of O=C(O)c1c[n+]([O-])ccc1Cl, the growth inhibition is reported as -8% (inactive).
With C[N+](C)(C)CC(=O)N/N=C/c1oc(-c2cccc([N+](=O)[O-])c2)c(-c2cccc([N+](=O)[O-])c2)c1[N+](=O)[O-] the growth inhibition was 11.8% (inactive).
In the case of O=c1[nH]c(=O)n(C2OC(COP(=O)(O)OP(=O)(O)O)C(O)C2O)cc1F (stereo not given), the growth inhibition is reported as -11.4% (inactive).
In the case of O=c1[nH]c(=O)n(C2OC(CO)C(O)C2O)cc1OCc1ccccc1 (stereo not given), the growth inhibition is reported as -22.8% (inactive).
For COc1ccc(C(=O)/C=c2/c(CC(=O)c3ccc(OC)cc3)nc3nnc(N)n23)cc1, the growth inhibition was -6.25% (inactive).
In the case of COc1cc([C@@H]2C3C(=O)c4ccccc4C3[C@@H](c3cc(OC)c(OC)c(OC)c3)C23Cc2ccccc2C3=O)cc(OC)c1OC (stereo not given in full), the growth inhibition is reported as -11.2% (inactive).
In the case of Cn1c(=O)c2c(nc(CCNC(=O)c3ccccc3)n2C)n(C)c1=O, the growth inhibition is reported as 11.1% (inactive).
With O=C(NC1CCCCC1)C1C2CC3OC(=O)C1C3C2 (stereo not given) the growth inhibition was 37.1% (inactive).
In the case of COc1ccc(-c2cc(-c3ccccc3)nc(-c3cccc([N+](=O)[O-])c3)c2)cc1, the growth inhibition is reported as 11.4% (inactive).
For Cc1ccc(S(=O)(=O)CC(=O)c2ccc(Br)cc2)cc1, the growth inhibition was -16.4% (inactive).
For N[C@H](CCC(=O)NCP(=O)(O)O)C(=O)O, the growth inhibition was -44.7% (inactive).
For NOCc1cc(Cl)sc1Cl, the growth inhibition was 6.1% (inactive).
For CCN(CC)CCCCCOC(=O)c1ccccc1, the growth inhibition was 48.5% (inactive).
With CC(=O)OC1CC(OC(C)=O)C(OC(C)=O)CC1OC(C)=O (stereo not given) the growth inhibition was -9.45% (inactive).
For CN1CCN(c2c3c(nc4ccccc24)CCCC3)CC1, the growth inhibition was -2.4% (inactive).
With CC(C)(C)C(=O)CC(=O)C(F)(F)C(F)(F)C(F)(F)F.CC(C)(C)C(=O)CC(=O)C(F)(F)C(F)(F)C(F)(F)F.CC(C)(C)C(=O)CC(=O)C(F)(F)C(F)(F)C(F)(F)F.[Eu] the growth inhibition was 21.2% (inactive).
For O=C1CC2CCC(C1)S2=O (stereo not given), the growth inhibition was 17.5% (inactive).
In the case of N#CC1(N(O)C(=O)Nc2ccccc2)CCCCC1, the growth inhibition is reported as -0.4% (inactive).
For Nc1ccc2[nH]cc(CCC(=O)O)c2c1, the growth inhibition was -4.45% (inactive).
For CC12CCc3ccccc3C1=NNC(=O)C2 (stereo not given), the growth inhibition was 19.6% (inactive).
With Cc1cccc(NC(=S)Nc2ccc(-c3ccc(NC(=S)Nc4cccc(C)c4)cc3)cc2)c1 the growth inhibition was 29.9% (inactive).
In the case of CCC(CC(N)=O)C(C#N)(C#N)C(N)=O (stereo not given), the growth inhibition is reported as -4.05% (inactive).
With O=C(O)/C=C/c1ccccc1Cl the growth inhibition was -1.3% (inactive).
With OC(COc1cccc(C(F)(F)F)c1)CN1CCN(c2ccccc2)CC1 (stereo not given) the growth inhibition was 93.5% (active).
In the case of COc1cc(/C=C2\C(=O)N(C(=O)c3ccc(NC(C)=O)cc3)N=C2C)ccc1O, the growth inhibition is reported as -68.8% (inactive).
With COC(=O)c1cc(CN(C)C)c(O)c(CN(C)C)c1 the growth inhibition was -34% (inactive).
For CCOC(=O)c1c(N=P(c2ccccc2)(c2ccccc2)c2ccccc2)nnc(-c2ccccc2)c1-c1ccccc1, the growth inhibition was 10.9% (inactive).
In the case of Nc1cc2c(cc1/C=C1\CCNC1=O)OCO2, the growth inhibition is reported as -22.2% (inactive).
In the case of CC(C)CCCC(C)C1CCC2(C)C3=C(CCC12C)C1(C)CCC(=O)C(C)(C)C1CC3 (stereo not given), the growth inhibition is reported as 83.5% (active).
With COc1ccc(C2CC(=O)N(CC(=O)O)C(=O)C2)cc1 the growth inhibition was 8.3% (inactive).
For CC(Cc1ccccc1)c1ccccc1 (stereo not given), the growth inhibition was 10.7% (inactive).
With Cc1cc(=O)n(-c2ccccc2)c(=O)n1-c1nc2ccccc2[nH]1 the growth inhibition was 14.7% (inactive).
In the case of c1ccc2cc(CNCCCCNCCCNCc3ccc4ccccc4c3)ccc2c1, the growth inhibition is reported as 62.3% (inactive).
In the case of CCCCCCCCCCCCCCCCCCCCCC(=O)O, the growth inhibition is reported as -21.1% (inactive).
With [Cl][Pt+2][Cl].[NH-]CC1(C[NH-])CCC1 the growth inhibition was 9.2% (inactive).
For COc1cc2c(c3oc(=O)cc(CCC(=O)O)c13)C1CC(=O)OC1O2 (stereo not given), the growth inhibition was -9.15% (inactive).
In the case of CN=C(Nc1cccc(C(F)(F)F)c1)SCc1ccc(N=C=S)cc1, the growth inhibition is reported as 60% (inactive).
In the case of CCCCCCCCCCCO, the growth inhibition is reported as -3.8% (inactive).
With O=c1cccc2c3ccccc3ccn12 the growth inhibition was 15.3% (inactive).
In the case of O=C(NCCCCCCCCNC(=O)c1cccc2ccccc12)c1cccc2ccccc12, the growth inhibition is reported as 2.8% (inactive).
